Holding throughout (assay): NCI-60 one-dose screen, 48 h (100 = growth as untreated, 0 = no growth, -100 = all killed)
Holding throughout (conditions): 10 µM unless noted

The subject of assay [1] is SR leukemia.
Assay [2] relates to RPMI-8226 leukemia.
Assay [3] relates to OVCAR-8 ovarian.
In assay [4] the test system is OVCAR-5 ovarian.
Assay [5] relates to OVCAR-4 ovarian.
The subject of assay [6] is SK-OV-3 ovarian.
In assay [7] the test system is IGROV1 ovarian.
For assay [8], the system named is OVCAR-3 ovarian.
Assay [9] deals with HS 578T breast.
Assay [10] has as its system NCI/ADR-RES ovarian.
The subject of assay [11] is T-47D breast.
Assay [12] deals with BT-549 breast.
Assay [13] relates to MDA-MB-435 melanoma.
The test system of assay [14] is SW-620 colon.
Assay [15] relates to MCF7 breast.
Assay [16] relates to HCT-116 colon.
In assay [17] the test system is HCC-2998 colon.
Assay [18] relates to KM12 colon.

The panel holds about 83,000 compounds, 20% with a hit somewhere; the sample as a whole holds those more often.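 Activity criterion: percent growth below 10, measured after cells in 96-well plates were exposed to a single compound concentration for 48 hours.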 A number with no mark means an inactive call. Activity calls are given as the source filed them.

For `COc1ccc(NC(=O)c2ccc(Cl)cc2Cl)cc1`, the growth in assay [1] was 98.2%; in [2] it was 101%; in assay [3], 98.6%; in assay [4], 101%; in assay [5], 78.7%; in assay [6], 106%. In addition, the growth was 106% in [7]; 106% in assay [8]; 96.8% in assay [9]; 97.5% in assay [10]; 94.5% in assay [11]; 101% in assay [12]. The growth in assay [13] was 88.3%; in assay [14], 95%; in [15] it was 93.8%; in assay [16] it was 99.4%; in [17] it was 105%; in [18] it was 99.1%.

For the compound `Nc1ncnc2c1N=C(c1ccc([N+](=O)[O-])cc1)CC(c1ccc3c(c1)OCO3)N2` (stereo not drawn), the growth in [1] is 85.3%; in assay [2], 71.1%; in assay [3], 89.6%; in [4], 91.7%; in assay [5] it was 95.5%; in assay [6], 91.1%. The growth in assay [7] is 51.1%; in [8] it was 90.6%; in assay [9], 80.7%; in assay [10], 77.6%; in assay [11], 93%; in [12], 86.6%. The growth in assay [13] was 94%; in assay [14], 92%; in assay [15] it was 72.7%; in [16], 83.3%; in assay [17], 53.8%; in assay [18], 89.4%.

Regarding `CC(C)n1cc(C2=C(c3cccc4ccccc34)C(=O)NC2=O)c2cc(Br)ccc21`, the growth was 25.8% in assay [1]; 92.1% in [2]; 72.7% in assay [3]; 89.8% in [4]; 64.9% in [5]; 64% in [6]. The growth in assay [7] was 69.9%; in assay [8], 20.7%; in assay [9], 45.8%; in assay [10], 21.1%; in assay [11], 90%; in assay [12] it was 92.6%. Besides, the growth was 61.6% in [13]; 46.7% in assay [14]; 76.1% in assay [15]; 35.4% in assay [16]; 52.1% in [17]; 36.5% in assay [18].

Regarding `Cc1ccccc1NC(=O)Cn1cc(CN2CCN(c3ccnc4cc(Cl)ccc34)CC2)nn1`, the growth in [1] was 86.8%; in [2] it was 79.7%; in [3] it was 103%; in assay [4], 103%; in [5], 94%; in assay [6], 95.6%. The growth in [7] is 99.8%; in assay [8], 105%; in [9], 85.5%; in assay [10] it was 99.1%; in [11] it was 92.4%; in assay [12], 93.4%. In addition, the growth is 99.4% in [13]; 94.2% in assay [14]; 93.9% in assay [15]; 100% in assay [16]; 93.3% in assay [17]; 91.5% in assay [18].

As for `O=C(/C=C/C12c3ccccc3C(c3ccccc31)C1C(=O)NC(=O)C12)c1cccs1` (stereo not drawn), the growth in [1] was 20.3%; in assay [2] it was 1.76% (active); in assay [3], 18.4%; in assay [4] it was 48%; in assay [5] it was 60%; in assay [6], 59.1%. For the same compound, the growth was 37% in [7]; -0.389% (active) in assay [8]; 36.2% in [9]; 26.6% in assay [10]; 39.9% in assay [11]; 33.5% in [12]. Also, the growth is 4.93% (active) in assay [13]; 27.1% in assay [14]; 14.2% in assay [15]; 14.4% in [16]; 99.4% in assay [17]; 22.6% in assay [18].

On to `Cc1ccc(C(=O)Nc2ccc(CN3CCN(C)CC3)c(C(F)(F)F)c2)cc1C#Cc1cnc(N)c2ccccc12`, for which the growth in [1] was -8.12% (active); in assay [2], -39.6% (active); in assay [3], -42.1% (active); in assay [4], 2.98% (active); in [5] it was -52% (active); in [6], -1.39% (active). Moreover, the growth was -37.6% (active) in assay [7]; -57.7% (active) in assay [8]; -28.1% (active) in [9]; -32.8% (active) in assay [10]; 30.5% in [11]; 51.3% in assay [12]. For the same compound, the growth was -97% (active) in [13]; -88.4% (active) in assay [14]; -81.5% (active) in assay [15]; -90.5% (active) in assay [16]; -83.5% (active) in [17]; -83.1% (active) in assay [18].

Consider `Cc1ccc(S(=O)(=O)c2nc(-c3ccccc3)oc2S(C)=O)cc1` (stereo not drawn), for which the growth in assay [1] is -26.8% (active); in [2], -51.3% (active); in [3], 2.01% (active); in assay [4], 45%; in [5], 37.3%; in assay [6], 83.6%. The growth in assay [7] is -50.6% (active); in [8] it was -89.3% (active); in [9], 78.9%; in assay [10] it was 70.1%; in [11] it was -49% (active); in assay [12], 27.5%. Besides, the growth was 37% in [13]; -55.4% (active) in [14]; -20% (active) in assay [15]; -20.3% (active) in assay [16]; 70.5% in assay [17]; 49.8% in assay [18].

`Cn1ccnc1C(=O)/C=C/c1ccc(CC(=O)Nc2cc(F)c(F)c(F)c2)cc1`: the growth in [1] was 12.1%; in assay [2] it was 4.01% (active); in assay [3], -3.42% (active); in assay [4], 17.9%; in assay [5], 41.7%; in [6], 85.2%. Moreover, the growth in assay [7] was 29%; in assay [8], -33.9% (active); in [9] it was 13%; in [10], -29.8% (active); in assay [11], 29.2%; in [12] it was 16.3%. The growth was 19.2% in [13]; 9% (active) in assay [14]; 10.7% in assay [15]; 5.93% (active) in assay [16]; 4.93% (active) in [17]; 9.05% (active) in assay [18].

In the case of `COc1ccc(-c2csc(NC(=O)CSc3nc(C)cc(=O)[nH]3)n2)cc1`, the growth in assay [1] was 118%; in assay [2] it was 96%; in assay [3] it was 102%; in assay [4], 112%; in [5], 104%; in [6] it was 102%. The growth was 101% in assay [7]; 103% in assay [8]; 96.8% in assay [9]; 96.9% in [10]; 89.2% in [11]; 86.1% in [12]. In addition, the growth is 108% in [13]; 101% in [14]; 92.8% in assay [15]; 102% in assay [16]; 117% in [17]; 100% in assay [18].

Turning to `Nc1ccc(Cl)c2c(=O)c3ccccc3[nH]c12`, the growth is 100% in assay [1]; 71% in assay [2]; 92.2% in [3]; 93.2% in assay [4]; 53.8% in assay [5]; 89.2% in [6]. In addition, the growth in assay [7] is 94.7%; in assay [8], 75.2%; in assay [9], 98%; in assay [10], 97%; in assay [11], 82.6%; in [12] it was 75.4%. Further, the growth is 86.3% in [13]; 86% in assay [14]; 65% in assay [15]; 84.9% in assay [16]; 88.6% in assay [17]; 89.7% in assay [18].

Regarding `CN(C)c1ccc(/C=C/C2=[N+](C)c3ccccc3C2(C)C)cc1`, the growth is 6.36% (active) in [1]; -20.3% (active) in assay [2]; 14.8% in assay [3]; 35.6% in assay [4]; 31.2% in assay [5]; 4.03% (active) in [6]. In addition, the growth in assay [7] was 34.7%; in assay [8], 10%; in [9], 43.3%; in assay [10], 77.8%; in [11] it was 20.5%; in assay [12], 17.2%. The growth is 12.9% in assay [13]; 37.7% in [14]; 5.64% (active) in assay [15]; 15.7% in assay [16]; 28% in assay [17]; 7.96% (active) in assay [18].

Turning to `Nc1nc(N)c2c(n1)NC(c1ccc3c(c1)OCO3)CC(c1cccc(Nc3ccncc3)c1)=N2` (stereo not drawn), the growth was 53.1% in [1]; 80.5% in [2]; 83.8% in [3]; 114% in assay [4]; 98.7% in assay [5]; 90.9% in assay [6]. Also, the growth in assay [7] was 79.7%; in assay [8], 90.9%; in assay [9], 81.4%; in assay [10], 107%; in [11], 88.5%; in assay [12], 117%. Also, the growth in [13] was 50.5%; in assay [14], 58%; in assay [15] it was 63%; in assay [16] it was 43.7%; in [17] it was 88.1%; in [18], 80%.

`CCCCCCCC/C=C\CCCCCCCCOc1ccc(CC(=O)NCC[N+]2(C)CCCC2)cc1`: the growth was 50.3% in assay [1]; 58.2% in [2]; 50.4% in assay [3]; 25% in assay [4]; 62.1% in assay [5]; 104% in assay [6]. Further, the growth was -11.8% (active) in assay [7]; 84.3% in assay [8]; 84.2% in assay [9]; 111% in assay [10]; 77.2% in assay [11]; 73.6% in [12]. Besides, the growth in assay [13] was 77.2%; in [14] it was 54.5%; in assay [15], 57.1%; in assay [16] it was 53.2%; in [17], 37.2%; in assay [18], 27.5%.

For `CC(C)c1nc(N(C)S(C)(=O)=O)nc(-c2ccc(F)cc2)c1/C=C/C(=O)C[C@@H](O)CC(=O)O`, the growth in [1] is 105%; in assay [2], 107%; in assay [3], 94.2%; in [4], 106%; in assay [5], 113%; in assay [6] it was 102%. Also, the growth in [7] is 105%; in assay [8] it was 111%; in assay [9], 102%; in assay [10] it was 107%; in [11] it was 101%; in assay [12], 94.2%. For the same compound, the growth in [13] is 103%; in [14], 108%; in assay [15], 97.2%; in [16], 91.1%; in assay [17], 98.2%; in assay [18] it was 97.1%.

With `COc1ccc(-c2ccc(-c3ccc(C(=N)N)o3)o2)cc1`, the growth is -4.13% (active) in assay [1]; 14.3% in [2]; 28.9% in [3]; 38.4% in [4]; 58.8% in [5]; 35.8% in assay [6]. The growth in [7] is 57.1%; in assay [8], -27.8% (active); in assay [9], 56.2%; in assay [10], 14.4%; in assay [11], 26.7%; in [12], 59.6%. Besides, the growth in assay [13] is -65.4% (active); in assay [14], 12.9%; in assay [15], 10.4%; in assay [16], -5.19% (active); in [17] it was -48.7% (active); in assay [18], 11%.

Turning to `O=C(Nc1ccccc1C(F)(F)F)C1=NCCCCN1`, the growth in assay [1] was 102%; in assay [2], 99.6%; in assay [3] it was 99.9%; in assay [4] it was 94.7%; in assay [5] it was 99%; in assay [6], 108%. Also, the growth in assay [7] is 101%; in [8], 101%; in assay [9] it was 99.8%; in assay [10], 103%; in assay [11], 101%; in assay [12], 105%. Also, the growth in assay [13] was 100%; in [14] it was 92.9%; in assay [15], 99.7%; in assay [16] it was 99.5%; in assay [17], 102%; in assay [18] it was 102%.

The record behind these values is PubChem BioAssay (NCI).
